From PubChem BioAssay AID504577 (NMMLSC, 2011)
About 1,300 (0.37%) of roughly 350,000 compounds were called active. The entries come from a sample that favours actives as a whole. Unmarked numbers belong to inactive results. Cut-off read from the data, not from the text of the source: active = response mostly above about 7.3% (no sharp cut-off); inactive = mostly below about 5.4%.

assay: regulators of yeast V-ATPase proton pumping, primary screen, pHLuorin cytosolic pH fluorescence (AID 504577); note: actives read high; conditions: S. cerevisiae, at 10 µM, stronger effect = higher value

| SMILES | response |
| --- | --- |
| O=C(c1ccc(Cn2cc([N+](=O)[O-])cn2)o1)N1CCCC1 | -2.73% |
| CCOc1ccc(C(=O)CCC(=O)Nc2ccncc2)cc1 | 1.62% |
| COc1ccc(NC(=O)CCC(=O)Nc2nnc(C3CCCCC3)s2)cc1 | -2.38% |
| CCN(CC)C(=O)C1=C(C)N(Cc2ccc(OC)cc2)C(=O)C(CC(=O)NCCCCc2ccccc2)C1 (stereo not drawn) | 2.59% |
| COc1ccc(C(=O)N2CCCCC2C(=O)Nc2ccc(-n3nc(C)cc3C)cc2)o1 (stereo not drawn) | -0.42% |
| CCOc1ccccc1NC(=O)C1CCN(S(=O)(=O)c2c(C)nn(C)c2C)CC1 | -3.78% |
| CSc1sc(C)cc1C1C(C#N)=C(N)N(c2cccnc2)C2=C1C(=O)CCC2 (stereo not drawn) | -0.16% |
| CCC(=O)c1ccc(OCC(=O)Nc2ccc(N3CCCCC3)cc2)cc1 | 9.77% (active) |
| Cc1cc(-c2ccc(S(=O)(=O)N3CCN(c4cccc(C(F)(F)F)c4)CC3)s2)on1 | 1.88% |
| CCOC(=O)C1CCN(C(=O)Nc2ccc(Cl)cc2)CC1 | 0.2% |
| COC(=O)c1cc(S(=O)(=O)N2CCN(c3cc(C)ccc3C)CC2)c[nH]1 | -1.19% |
| O=[N+]([O-])c1ccc(C=Nc2ccc(Cl)cc2Cl)s1 | 17.4% (active) |
| COc1ccc2c(c1)cc1n2CCN=C1NN | -2.41% |
| CC1(C)COC(c2cccn2Cc2ccccc2Cl)=N1 | -1.9% |
| CCOC(CNC(=O)C1CCN(S(=O)(=O)c2ccc3nc4c(c(C(=O)O)c3c2)CC(C)CC4)CC1)OCC (stereo not drawn) | -5.48% |
| COC(=O)c1ccccc1NC(=O)C1CCN(C(=O)N2CCOc3ccccc32)CC1 | 4.95% |
| CCOC(=O)C1(Cc2ccc(O)cc2)NC(c2ccccc2F)C2C(=O)N(C)C(=O)C21 (stereo not drawn) | 16.1% (active) |
| O=C(CCCN1C(=O)c2ccccc2C1=O)Oc1ccc(Cl)cc1 | 8.16% |
| O=C(CCn1nnnc1CN1CCOCC1)N1CCC(c2ccccc2Cl)C1 (stereo not drawn) | 3.42% |
| COCCN(Cc1ccccc1)C(=O)Cc1ccc(S(=O)(=O)N2CCOCC2)s1 | 0.76% |

| SMILES | response |
| --- | --- |
| CCCCn1c(N)c(N(CCOC)C(=O)c2oc3ccc(OC)cc3c2C)c(=O)[nH]c1=O | 0.93% |
| CCOc1ccc(-n2c(SCC(=O)Nc3cc(C(=O)O)ccc3Cl)nc3ccccc3c2=O)cc1 | 2.47% |
| COc1ccc(C(=O)NC2CC2)cc1OC1CCN(Cc2ccc(SC)cc2)CC1 | -0.55% |
| OC1CN=C2Sc3ccccc3N2C1 (stereo not drawn) | 3.08% |
| CCOC(=O)/C(C#N)=C/c1ccc(N2CCN(Cc3ccccc3)CC2)cc1 | 5.08% |
| CNC(=O)c1csc(Cc2c(Cl)sc3ccc(Cl)cc23)n1 | 12.4% (active) |
| CCCc1cc(=O)[nH]c(SCc2ccc(C#N)cc2)n1 | 11.9% (active) |
| CC(C(=O)Nc1ccc(F)c(F)c1F)N1CCCCCC1 (stereo not drawn) | 3.53% |
| CC(=O)c1ccc(Cc2ncc(C(F)(F)F)cc2Cl)s1 | -0.37% |
| CN(c1ccccn1)c1ncnc2[nH]ncc12 | 15.2% (active) |
| COc1ccc(N2CCN(C(=O)CNC(=O)c3ccc(Br)o3)CC2)cc1 | 4.07% |
| O=C1CC(c2ccccc2)C(=O)N2C(=O)CC(c3ccccc3)C(=O)N12 (stereo not drawn) | -1.7% |
| Cc1ccnc(SCC(=O)Nc2cccc(S(=O)(=O)N3CCOCC3)c2)n1 | 12.9% (active) |
| Cc1nn(Cc2ccccc2)c(C)c1NS(=O)(=O)c1ccccc1 | 1.59% |
| COc1cccc(OC)c1C(=O)OCC(=O)/C(C#N)=C(\C)N | 6.97% (active) |
| CC(C)(C)c1cnnn1-c1ccc([N+](=O)[O-])cc1 | 1.62% |
| Cc1nccc(-c2ccc(-n3c(C)ccc3C)cc2)n1 | -1.42% |
| CCC(C)c1ccc(NC(=O)COC(=O)C2CCCC2)cc1 (stereo not drawn) | -0.68% |
| Cc1csc(NC(=O)c2ccc(-c3ccc(Cl)cc3Cl)o2)n1 | -2.59% |
| O=C(CC1SC(=Nc2ccccc2F)N(CCN2CCOCC2)C1=O)Nc1ccc(F)cc1F (stereo not drawn) | 1.28% |

| SMILES | response |
| --- | --- |
| OC(COc1cccc2ccccc12)CN1CCN(c2ccccn2)CC1 (stereo not drawn) | 16.7% (active) |
| COc1ccc(N2C(=O)C(CC(=O)Nc3ccc(F)cc3)N(CCc3cccs3)C2=O)cc1 (stereo not drawn) | -0.54% |
| CCN1CCC2(CC1)N=C(c1ccc(F)cc1)C(=S)N2C(=O)c1ccc(C)cc1 | -0.32% |
| Cc1ccc2nc(-c3ccncc3)cc(C(=O)Nc3ccc(OC(F)F)cc3)c2c1 | 11.1% (active) |
| CN1CCN(S(=O)(=O)c2cccc(C(=O)Nc3cccc(S(N)(=O)=O)c3)c2)CC1 | 0.8% |
| Cc1cc(C)n(CC(=O)Nc2ccc([N+](=O)[O-])cc2)n1 | -0.28% |
| COc1cccc(OC)c1C(=O)N1CCN(Cc2ccccc2F)CC1 | 0.6% |
| OCc1nc(CO)n(Cc2ccccc2)n1 | 12.8% (active) |
| CCc1nnc(NC(=O)c2cccc(S(=O)(=O)N(C)c3ccc(OC)cc3)c2)s1 | 3.85% |
| CCCc1cc(=O)[nH]c(SCc2cc(=O)oc3c(C)c(C)ccc23)n1 | -2.17% |
| CCSC1=NCCN1C(=O)c1ccc(S(=O)(=O)N(CC)CC)cc1 | 2.02% |
| COc1cccc(C(=O)Oc2cc(C)[nH]c(=O)c2[N+](=O)[O-])c1 | 0.78% |
| COc1cc2c(cc1/C=C1/NC(=O)N(c3ccccc3)C1=O)OCO2 | 11.3% (active) |
| CC(OC(=O)c1cccc(S(=O)(=O)N2CCOCC2)c1)C(=O)NCC1CCCCC1 (stereo not drawn) | 0.69% |
| O=c1[nH]c2ccccc2n2c(-c3ccccc3)nnc12 | -3.47% |
| COc1ccc2nc(N3C(=O)C(O)=C(C(=O)c4ccco4)C3c3ccco3)sc2c1 (stereo not drawn) | -1.37% |
| COc1ccccc1C(=O)N1C(CC(=O)Nc2ccccc2C)C(=O)NC2CCCCC21 (stereo not drawn) | 9.51% |
| CCN(CC)CCN(C(=O)c1cccc([N+](=O)[O-])c1)c1nc2ccc(OC)cc2s1 | -1.21% |
